Results filed as inconclusive are left out. The source made the active and inactive calls. Unless noted, calls come from the whole dose curve; as a rule, active = well fitted curve in the direction sought with a large enough effect; inconclusive = small, poorly fitted or top-dose-only effect, or another doubt; inactive = no such curve, though single readings can be large; an effect the other way counts as inactive or inconclusive.
Assays:
[1] = molecular target: Retinoic acid receptor RXR-alpha (Homo sapiens) (UniProt P19793); assay: qHTS assay for small molecule antagonists of retinoid X receptor alpha signaling (AID 588546; active = well fitted inhibition curve with a large enough effect in the signal ratio, with a control signal flat, not every such curve was filed as active; the % refers to the signal ratio;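 note: cells stimulated with 9-cis-retinoic acid as agonist; % is set by controls: 0 for no effect and ±100 for the full control effect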); conditions: HEK293T RXRa-UAS-bla, beta-lactamase ratio, antagonist mode
Chain of Retinoic acid receptor RXR-alpha (Homo sapiens) (P19793 whole entry, looked up): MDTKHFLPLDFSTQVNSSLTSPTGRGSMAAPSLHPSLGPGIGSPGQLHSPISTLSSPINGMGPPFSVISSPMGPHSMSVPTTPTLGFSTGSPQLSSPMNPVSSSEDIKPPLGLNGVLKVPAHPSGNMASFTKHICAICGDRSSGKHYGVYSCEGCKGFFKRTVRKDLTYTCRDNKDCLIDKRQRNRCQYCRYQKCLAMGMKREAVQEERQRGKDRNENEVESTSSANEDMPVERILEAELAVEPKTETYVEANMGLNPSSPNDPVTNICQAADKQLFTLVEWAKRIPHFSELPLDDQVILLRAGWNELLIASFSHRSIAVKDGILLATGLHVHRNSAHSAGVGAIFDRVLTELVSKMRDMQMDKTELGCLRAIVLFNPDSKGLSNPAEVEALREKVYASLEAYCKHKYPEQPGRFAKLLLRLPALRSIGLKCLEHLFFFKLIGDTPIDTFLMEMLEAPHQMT
In short: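 Beta-lactamase reporter inhibition, read as CCF4 fluorescence ratio (ex 405, em 460/530 nm) after 2 h at RT. HEK293T UAS-bla cells, 2500/well, were stimulated with 9-cis-RA at 500 or 100 nM final alongside test compound for 18 h at 37 C.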

[2] = molecular target: Thyroid hormone receptor beta (Homo sapiens) (UniProt P10828); assay: qHTS assay for small molecule antagonists of thyroid hormone receptor beta signaling (AID 588547; active = well fitted inhibition curve with a large enough effect in the signal ratio, with a control signal flat, not every such curve was filed as active; the % refers to the signal ratio;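 note: cells stimulated with 0.4 nM T3 agonist during compound exposure; % is set by controls: 0 for no effect and ±100 for the full control effect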); conditions: TR-UAS-bla HEK293, beta-lactamase ratio, antagonist mode, 18 h
Chain of Thyroid hormone receptor beta (Homo sapiens) (P10828 whole entry, looked up): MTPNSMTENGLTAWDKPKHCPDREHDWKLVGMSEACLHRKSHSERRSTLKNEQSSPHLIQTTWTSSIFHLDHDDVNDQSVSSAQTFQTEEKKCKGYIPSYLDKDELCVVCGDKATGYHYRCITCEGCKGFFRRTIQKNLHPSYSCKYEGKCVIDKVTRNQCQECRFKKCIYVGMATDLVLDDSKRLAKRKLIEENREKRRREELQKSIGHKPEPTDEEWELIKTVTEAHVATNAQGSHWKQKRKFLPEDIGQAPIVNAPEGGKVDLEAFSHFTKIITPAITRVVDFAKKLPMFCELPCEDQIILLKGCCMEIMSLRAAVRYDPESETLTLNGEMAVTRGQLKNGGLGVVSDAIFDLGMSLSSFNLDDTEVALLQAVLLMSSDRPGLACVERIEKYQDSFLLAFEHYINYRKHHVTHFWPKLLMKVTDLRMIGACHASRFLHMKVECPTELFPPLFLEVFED
In short: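 Inhibition of T3-driven (0.4nM final) beta-lactamase reporter activity was measured over 0.59 nM to 92 uM compound after 18 h at 37 C. The cells were GripTite HEK293 TR-UAS-bla in charcoal/dextran-stripped serum, with CCF4 ratio read-out and IC50 from Hill fits.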

[3] = molecular target: Voltage-gated inwardly rectifying potassium channel KCNH2 (Homo sapiens) (UniProt Q12809); assay: qHTS Assay for Small Molecule Inhibitors of the Human hERG Channel Activity (AID 588834); conditions: U2OS BacMam hERG, FluxOR thallium flux fluorescence; series mostly up to 46.1 µM;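 note: top concentration of the series differs between compounds; % is set by controls: 0 for no effect and ±100 for the full control effect; lower thallium flux fluorescence means stronger hERG block; nearly all actives have a fitted effect of over 50% in size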
Chain of Voltage-gated inwardly rectifying potassium channel KCNH2 (Homo sapiens) (Q12809 whole entry, looked up): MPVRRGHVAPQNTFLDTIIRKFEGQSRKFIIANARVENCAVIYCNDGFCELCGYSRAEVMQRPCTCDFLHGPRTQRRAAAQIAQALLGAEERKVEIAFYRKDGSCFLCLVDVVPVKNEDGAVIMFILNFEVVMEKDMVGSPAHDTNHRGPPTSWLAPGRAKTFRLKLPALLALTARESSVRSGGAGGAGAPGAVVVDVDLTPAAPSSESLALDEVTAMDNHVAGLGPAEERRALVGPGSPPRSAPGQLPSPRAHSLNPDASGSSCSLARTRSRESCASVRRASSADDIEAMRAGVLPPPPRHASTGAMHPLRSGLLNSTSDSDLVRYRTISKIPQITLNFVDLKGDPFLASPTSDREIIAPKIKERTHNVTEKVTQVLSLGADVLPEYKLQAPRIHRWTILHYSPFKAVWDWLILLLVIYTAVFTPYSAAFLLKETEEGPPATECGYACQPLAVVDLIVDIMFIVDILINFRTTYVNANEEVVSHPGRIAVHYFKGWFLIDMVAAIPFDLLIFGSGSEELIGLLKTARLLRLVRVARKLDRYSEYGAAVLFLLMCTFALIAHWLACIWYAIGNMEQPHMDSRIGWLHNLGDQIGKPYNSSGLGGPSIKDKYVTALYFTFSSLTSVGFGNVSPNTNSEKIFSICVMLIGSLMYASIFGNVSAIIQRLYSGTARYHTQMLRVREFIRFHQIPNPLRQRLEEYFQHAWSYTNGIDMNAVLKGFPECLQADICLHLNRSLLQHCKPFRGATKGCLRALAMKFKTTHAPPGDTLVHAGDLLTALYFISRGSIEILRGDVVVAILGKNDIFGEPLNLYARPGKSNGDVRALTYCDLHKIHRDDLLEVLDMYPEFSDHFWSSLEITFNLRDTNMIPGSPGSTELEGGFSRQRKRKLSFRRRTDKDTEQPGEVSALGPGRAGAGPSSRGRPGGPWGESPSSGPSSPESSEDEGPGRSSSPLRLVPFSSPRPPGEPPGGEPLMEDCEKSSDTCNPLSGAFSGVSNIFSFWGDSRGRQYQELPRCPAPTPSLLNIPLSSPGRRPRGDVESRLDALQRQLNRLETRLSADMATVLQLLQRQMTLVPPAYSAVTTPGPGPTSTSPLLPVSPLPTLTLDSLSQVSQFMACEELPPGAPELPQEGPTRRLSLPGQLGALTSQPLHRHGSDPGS
In short: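 U2OS cells transduced with hERG via BacMam (MOI ~100), plated 2000/well, loaded with FluxOR thallium dye, compound ~10 min, then stimulation buffer; fluorescence decrease read kinetically; AC50 from Hill fits.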

[4] = molecular target: Luciferin 4-monooxygenase (Photinus pyralis) (UniProt P08659); assay: Biochemical firefly luciferase enzyme assay for NPC (AID 624030);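 note: purified P. pyralis luciferase at 10 nM with luciferin and ATP substrate; 0% = DMSO and -100% = full luciferase inhibition by PTC124 control; nearly all actives have a fitted effect of over 70% in size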; conditions: purified P. pyralis luciferase, luminescence, 5 min; series mostly up to 58.6 µM
Chain of Luciferin 4-monooxygenase (Photinus pyralis) (P08659 whole entry, looked up): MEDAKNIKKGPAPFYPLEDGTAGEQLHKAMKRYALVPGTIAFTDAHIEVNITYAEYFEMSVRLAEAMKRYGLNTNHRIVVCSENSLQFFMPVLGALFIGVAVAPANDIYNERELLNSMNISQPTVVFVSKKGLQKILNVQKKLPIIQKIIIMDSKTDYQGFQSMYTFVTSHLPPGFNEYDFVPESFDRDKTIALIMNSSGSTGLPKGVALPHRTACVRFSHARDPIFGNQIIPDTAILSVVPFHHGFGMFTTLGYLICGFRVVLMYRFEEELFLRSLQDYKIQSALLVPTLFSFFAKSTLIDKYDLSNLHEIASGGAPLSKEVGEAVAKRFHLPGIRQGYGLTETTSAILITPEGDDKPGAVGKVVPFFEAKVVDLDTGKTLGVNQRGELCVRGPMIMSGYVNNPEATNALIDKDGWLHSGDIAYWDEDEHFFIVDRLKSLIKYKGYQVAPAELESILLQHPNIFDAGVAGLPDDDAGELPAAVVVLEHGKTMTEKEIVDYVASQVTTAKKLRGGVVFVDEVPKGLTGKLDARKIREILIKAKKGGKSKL
In short: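 Direct inhibition of firefly luciferase enzyme (10 nM final, 50 mM Tris Acetate) assessed by luminescence within 5 minutes. Percent activity scaled between DMSO and PTC124 positive control, with concentration-effect curves classified by fit quality and response.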

[5] = S16 Schwann cell viability assay (CellTiter-Glo assay) (AID 624031); conditions: S16 rat Schwann cells viability, 24 h; series mostly up to 57.5 µM;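 note: cellular ATP luminescence as a viability measure; plate controls were DMSO-treated cells for no effect and cell-free wells for full effect; nearly all actives have a fitted effect of over 70% in size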
In short: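 Untransfected S16 rat Schwann cells; compound 24 h, 37 °C/5% CO2; CellTiter-Glo ATP luminescence. % activity vs no-cell wells and DMSO controls (0%); concentration-effect curves classed by r2, response magnitude, activity.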

[6] = S16 Schwann cell PMP22 intronic element firefly luciferase assay (AID 624032); conditions: S16 rat Schwann cells, PMP22 element FLuc, 24 h; series mostly up to 57.5 µM;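 note: plate controls were DMSO for no effect and PTC124 positive control mean for full effect; nearly all actives have a fitted effect of over 30% in size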
In short: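 Luciferase reporter of PMP22 intronic-element expression in stably transfected S16 rat Schwann cells, read by ONE-Glo luminescence after 24 h compound exposure at 37 C. Activity scaled between DMSO (0%) and positive-control PTC124; concentration-effect curves quality-classified.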

[7] = S16 Schwann cell PMP22 intronic element beta-lactamase assay (AID 624044; calls by dose curve;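 note: 0% = DMSO and -100% = potassium clavulanate positive control; nearly all actives have a fitted effect of over 15% in size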); conditions: S16 rat Schwann cells, PMP22 element beta-lactamase FRET, 24 h; series mostly up to 38.3 µM
In short: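 Rat S16 Schwann cells with beta-Lac driven by a PMP22 intronic element, compound-treated 24 h at 37 °C. LiveBLAzer FRET B/G read: 460 nm normalized to potassium clavulanate vs DMSO; 535 nm FRET as viability; concentration-effect curves classified.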

[8] = qHTS assay for small molecule agonists of the antioxidant response element (ARE) signaling pathway (AID 651741; active = well fitted activation curve with a large enough effect in the signal ratio; the % refers to the signal ratio; note: potency is the fitted concentration of half-maximal effect; for activation: % of control where 0% means no effect); conditions: HepG2 ARE-bla reporter, beta-lactamase FRET ratio, 16 h; series mostly up to 96 µM
In short: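 Seeding 2,000 ARE-bla HepG2 cells per well preceded a 5 h incubation at 37 C/5% CO2 and a 16 h compound exposure at 37 C. Beta-lactamase reporter activity was then quantified by fluorescence after 2 h with LiveBLAzer B/G FRET substrate.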

[9] = qHTS assay for small molecule activators of the p53 signaling pathway (AID 651743; active = well fitted activation curve with a large enough effect in the signal ratio, not every such curve was filed as active; the % refers to the signal ratio; note: % of control where 0% means no effect); conditions: HCT-116 p53RE-bla, beta-lactamase FRET ratio, 16 h; active compounds read high
In short: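 Screen for p53 pathway agonists uses stably transfected p53RE-bla HCT-116 cells, 4,000 per well, treated 16 h at 37 C with compounds in DMSO.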

[10] = qHTS assay for small molecule activators of the nuclear factor-kappa B (NF-kB) signaling pathway (AID 651749; active = well fitted activation curve with a large enough effect in the signal ratio; the % refers to the signal ratio; note: % of control where 0% means no effect); conditions: NF-kB-bla ME-180 cells, beta-lactamase FRET ratio, 16 h; active compounds read high
In short: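 Stably transfected ME-180 line; NF-kB response element upstream of beta-lactamase. Treatment: compound or DMSO, 16 hr. Detection: fluorescent FRET substrate.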

[11] = qHTS assay for environmental chemicals that activate the Aryl hydrocarbon Receptor (AhR) signaling pathway (AID 651777); conditions: 1A2-DRE human hepatoma cells, luciferase, 24 h; active compounds read high; note: % of control where 0% means no effect; nearly all actives have a fitted effect of over 15% in size
In short: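 Luminescence read-out: One-Glo added for 30 min at RT after 24 hr compound treatment (37 C, 5% CO2) of human hepatoma cells expressing a DRE/CYP1A2 promoter–luciferase reporter; increased signal indicates AhR activation.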

[12] = molecular target: Peroxisome proliferator-activated receptor alpha (Homo sapiens) (UniProt Q07869); assay: qHTS assay for small molecule agonists of the peroxisome proliferator-activated receptor alpha (PPARalpha) signaling pathway (AID 651778); conditions: PathHunter PPARalpha complementation, chemiluminescence, 6 h; active compounds read high; note: % of control where 0% means no effect
Chain of Peroxisome proliferator-activated receptor alpha (Homo sapiens) (Q07869 whole entry, looked up): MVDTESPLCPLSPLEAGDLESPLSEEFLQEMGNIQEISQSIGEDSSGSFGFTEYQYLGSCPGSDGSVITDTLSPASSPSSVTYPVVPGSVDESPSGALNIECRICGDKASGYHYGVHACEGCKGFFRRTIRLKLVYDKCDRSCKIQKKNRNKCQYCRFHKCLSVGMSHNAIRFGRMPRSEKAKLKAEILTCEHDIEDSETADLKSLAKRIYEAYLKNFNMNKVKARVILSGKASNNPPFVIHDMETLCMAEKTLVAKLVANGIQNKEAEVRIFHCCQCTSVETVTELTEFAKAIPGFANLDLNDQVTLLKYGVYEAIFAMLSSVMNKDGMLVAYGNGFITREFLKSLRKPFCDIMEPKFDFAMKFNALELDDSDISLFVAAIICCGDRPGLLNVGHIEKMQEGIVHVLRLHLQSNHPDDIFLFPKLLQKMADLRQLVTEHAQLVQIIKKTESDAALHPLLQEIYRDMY
In short: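 Chemiluminescence from complemented enzyme reported PPARalpha activation in cells after 6 hr of compound treatment at 37 C. The detection reagent was incubated for 60 min at room temperature, and compounds were scored as agonists.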

[13] = qHTS assay for small molecule agonists of the antioxidant response element (ARE) signaling pathway measured by Nrf2-dependant transcriptional activity (AID 720636; active = well fitted curve in the direction sought with a large enough effect in the repeat runs; an effect the other way counts as inactive or inconclusive;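 note: HepG2 cells with an ARE-driven luciferase reporter; % of control where 0% means no effect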); conditions: ARE-luc HepG2, Nrf2 luciferase reporter, 16 h; series mostly up to 92.4 µM
In short: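 HepG2 ARE-luc reporter line, 1% dialyzed FBS; 6 hr attachment at 37 C, compound pinned in, 16 hr at 37 C/5% CO2; ONE-Glo, 30 min RT, luminescence read.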

[14] = qHTS assay for small molecule agonists of the antioxidant response element (ARE) signaling pathway measured by Nrf2-dependant transcriptional activity - cell viability counter screen (AID 720653; active = well fitted curve in the direction sought with a large enough effect in the repeat runs; an effect the other way counts as inactive or inconclusive; note: % is set by controls: 0 for no effect and ±100 for the full control effect); conditions: ARE-bla HepG2 viability, CellTiter-Glo ATP luminescence, 16 h; active compounds read low
In short: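 Cytotoxicity counter screen: intracellular ATP quantified by CellTiter-Glo luminescence in the same ARE-bla HepG2 plates, after 16 h compound exposure and a 2 h beta-lactamase substrate step.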

[15] = qHTS assay for small molecule antagonists of the retinoid-related orphan receptor gamma (ROR-gamma) signaling pathway - cell viability counter screen (AID 720652; active = well fitted curve in the direction sought with a large enough effect in the repeat runs; an effect the other way counts as inactive or inconclusive;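 note: compound exposure lasted 16 hr before ATP read; % is set by controls: 0 for no effect and ±100 for the full control effect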); conditions: RORgamma reporter cell line viability counter screen; series mostly up to 92.2 µM
In short: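 Counter screen in CHO cells carrying TET-inducible ROR-gamma and an ROR response element-luciferase reporter; cells plated 5 hr, compound pinned, doxycycline added, then 16 hr at 37 C. Viability read as intracellular ATP by CellTiter-Glo luminescence.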

[16] = qHTS assay for small molecule disruptors of the mitochondrial membrane potential - 1 hr assay (AID 651754; calls by dose curve; note: % is set by controls: 0 for no effect and ±100 for the full control effect; nearly all actives have a fitted effect of over 35% in size); conditions: series mostly up to 92.2 µM
In short: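 HepG2 cells, attached overnight at 37C, were exposed to compound or DMSO vehicle for 1 hr at 37C, 5% CO2, then stained with Mito-MPS dye for 30 min. Red aggregate versus green monomer fluorescence reports membrane potential.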

[17] = qHTS assay for small molecule disruptors of the mitochondrial membrane potential - 5 hr assay (AID 651755; calls by dose curve; note: % is set by controls: 0 for no effect and ±100 for the full control effect; nearly all actives have a fitted effect of over 40% in size); conditions: JC-1-type ratio dye; series mostly up to 92.2 µM
In short: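 HepG2, 2,000 cells/well, overnight attach; cpd or DMSO 5 hr, 37C/5% CO2; Mito-MPS 30 min 37C; fluor 490/535 + 540/590 nm.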

[18] = molecular target: Nuclear receptor ROR-gamma (Homo sapiens) (UniProt P51449); assay: qHTS assay for small molecule antagonists of the retinoid-related orphan receptor gamma (ROR-gamma) signaling pathway (AID 651802); conditions: ROR-gamma antagonist cell reporter assay; series mostly up to 92.2 µM; note: % is set by controls: 0 for no effect and ±100 for the full control effect; nearly all actives have a fitted effect of over 60% in size
Chain of Nuclear receptor ROR-gamma (Homo sapiens) (P51449 whole entry, looked up): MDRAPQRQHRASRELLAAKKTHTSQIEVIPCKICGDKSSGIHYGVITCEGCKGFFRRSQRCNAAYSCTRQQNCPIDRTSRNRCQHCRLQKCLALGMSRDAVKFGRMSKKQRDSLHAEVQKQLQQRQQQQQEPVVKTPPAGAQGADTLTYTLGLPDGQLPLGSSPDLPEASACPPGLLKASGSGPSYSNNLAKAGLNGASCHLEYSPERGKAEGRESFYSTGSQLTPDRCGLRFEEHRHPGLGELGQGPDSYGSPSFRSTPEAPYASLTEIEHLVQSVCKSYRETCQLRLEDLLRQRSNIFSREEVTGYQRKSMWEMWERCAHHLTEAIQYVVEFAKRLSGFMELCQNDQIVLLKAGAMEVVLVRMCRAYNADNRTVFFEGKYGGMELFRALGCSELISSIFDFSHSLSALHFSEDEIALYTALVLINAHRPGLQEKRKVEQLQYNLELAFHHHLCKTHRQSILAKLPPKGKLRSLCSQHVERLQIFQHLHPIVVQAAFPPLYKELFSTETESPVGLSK
In short: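 CHO cells carrying TET-inducible ROR-gamma and an ROR response element–luciferase reporter were exposed to compound, then induced with doxycycline. After 16hr at 37C, luminescence was read; lower signal indicates antagonism.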

CC(C)=CCC/C(C)=C/CO
inactive: max response [1] -1.85% | activity change % (negative = inhibition) [2] 13.2% | Potency [3] | Potency [4] | outcome [5] | Potency [6] | outcome [7] | Potency [8] | activation [9] -2.29% | activation [10] -0.602% | activation [11] -0.426% | max response [12] -2.93% | outcome [13] | max response [14] 4.56%

CC(=O)Nc1cccc(O)c1
inactive: max response [1] 5.72% | activity change % (negative = inhibition) [2] 8.82% | Potency [3] | Potency [4] | outcome [5] | Potency [6] | Potency [8] | activation [9] -0.0293% | activation [10] 0.693% | activation [11] 2.7% | max response [12] -0.0766% | outcome [13] | outcome [15] | max response [14] 3.22%

CC(=O)NS(=O)(=O)c1ccc(N)cc1
inactive: max response [1] 16.1% | activity change % (negative = inhibition) [2] -0.298% | Potency [4] | outcome [5] | Potency [6] | outcome [7] | activation [9] -3.02% | activation [10] -0.656% | Potency [16] | Potency [17] | activation [11] -0.967% | max response [12] -6.08% | outcome [18] | outcome [13] | outcome [15] | max response [14] -11.8%

COC(=O)c1ccc(O)cc1
active: Potency [8] 19.3 µM
inactive: max response [1] -10.5% | activity change % (negative = inhibition) [2] -5.41% | Potency [3] | Potency [4] | outcome [5] | Potency [6] | activation [10] -2.57% | activation [11] 7.25% | max response [12] -1.49% | max response [14] -3.37%

CCCCCCCC(=O)OCC(COC(=O)CCCCCCC)OC(=O)CCCCCCC
inactive: max response [1] 4.61% | activity change % (negative = inhibition) [2] -4.42% | Potency [3] | Potency [4] | outcome [5] | Potency [6] | activation [9] -2.91% | activation [11] -1.98% | max response [12] 4.51% | outcome [18] | outcome [13] | outcome [15] | max response [14] 1.9%

CCCCCCCCCCCCCCCCCCO
inactive: max response [1] 3.77% | activity change % (negative = inhibition) [2] 3.9% | Potency [3] | Potency [4] | outcome [5] | activation [9] -2.92% | activation [11] 0.518% | max response [12] -0.423% | outcome [13] | max response [14] 2.19%

Reference: PubChem BioAssay (NCATS)
